# The list is not random: actives were taken first. Their share in the collection is about 3.1%.
# Autofluor counter: counter-screen for toxin protease inhibitors: compound fluorescence; compound autofluorescence counterscreen, microsphere flow cytometry; active compounds read high; fluorescence intensity (no concentration beside the values); actives 3.1% (n = 360,000); AID 624483; in the data active = fluorescence intensity above about 16000; inconclusive = no clear call, values can overlap the other calls
# Anthrax LF prot: inhibitors of Bacillus anthracis lethal factor protease; actives 0.12% (n = 360,000); P15917; multiplex microsphere protease cleavage assay, LF; inhibition, % at 10 µM; also: plate controls were buffer without enzyme for full effect and enzyme alone for no effect
# BoNT-F LC inh: BoNT F light chain protease inhibition; actives 0.22% (n = 360,000); inhibition, % at 10 µM; Multiplex microsphere protease cleavage assay, flow cytometry; AID 588497; in the data active = inhibition above about 35%, passing the limit was not always enough; inconclusive = no clear call, values can overlap the other calls; also: plate controls were buffer without enzyme for full effect and enzyme alone for no effect
# PriA SSB inh: inhibitors of Klebsiella pneumoniae PriA binding to SSB C-terminal tail; AlphaScreen SSBct-PriA binding, biotinylated peptide; inhibition, % at 33 µM; actives 0.6% (n = 430,000); AID 1272365; in the data active = inhibition mostly above about 37%, no sharp cut-off; inactive = mostly below about 20%;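 also: plate controls were negative control peptide for no effect and reference peptide for full effect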
# BoNT A protease: inhibitors of Botulinum neurotoxin A light chain protease. inhibition, % at 10 µM. multiplex microsphere protease substrate cleavage, flow cytometry. actives 0.17% (n = 360,000); also: plate controls were buffer without enzyme for full effect and enzyme alone for no effect
# An asterisk follows results filed as active; ? = inconclusive; · = no result given. Rule as the data show it, unless noted: active = inhibition above about 30%; inconclusive = no clear call, values can overlap the other calls; inactive = below that.
SMILES,Autofluor counter,Anthrax LF prot,BoNT-F LC inh,PriA SSB inh,BoNT A protease
CCc1noc(C)c1C(=O)NCCc1ccc(S(N)(=O)=O)cc1,?,0,5,-7,2
COc1ccc(C)c2sc(N(CCCN3CCOCC3)C(=O)c3ccnn3C)nc12,·,·,·,3,·
Cc1ccc(S(=O)(=O)N2CCC(C(=O)OC(C)C(=O)NCc3ccc4c(c3)OCO4)CC2)cc1 (stereo not drawn),23314*,-1,-3,-8,?
Cc1ccccc1NC(=O)c1cccc(N2C(=O)C3CCC(C)CC3C2=O)c1 (stereo not drawn),3209,-13,8,-16,3
CC(=O)c1cc(F)c(N2CCCC2)cc1C,5173,1,15,-2,0
CCOc1ccc2ccccc2c1C(=O)N1CCN(c2ccccc2)CC1,21404*,1,6,5,6
Cc1oc2nc(SCC(=O)NCCCO)nc(N)c2c1C,22217*,-2,0,-7,-1
COc1ccc(OCC(O)CNC(=O)c2ccc(Br)cc2)cc1 (stereo not drawn),21623*,-6,6,-5,3
O=C(NC(=S)NNC(=O)c1ccccc1I)c1cccnc1,·,·,·,51,·
CCn1c(=O)c(C(=O)Nc2ccccc2C)c(O)c2ccccc21,22484*,1,6,-1,?
Nc1nnc(CC(=O)NN=Cc2cccc([N+](=O)[O-])c2)s1,·,·,·,-9,·
COc1ccc(F)cc1S(=O)(=O)N1CC(C)CC(C)C1 (stereo not drawn),20024*,-5,-3,-16,-1
C#CC(C)(CC)OCC(O)CN1CCc2ccccc2C1 (stereo not drawn),·,·,·,4,·
Cc1ccc2c(c1)NCCO2,23601*,-6,-1,16,?
O=C(Nc1nccs1)[C@@H]1CCCN1C(=O)c1cccs1,4684,-2,2,-10,0
C=CCN(c1ccccc1OC)S(=O)(=O)c1cccc(C(=O)NCC(c2ccc(OC)cc2)N2CCCC2)c1 (stereo not drawn),23106*,-9,-1,6,-4
CCc1ccccc1NC(=O)c1cc2ncc(Br)cn2n1,21333*,-1,7,-10,?
C[C@@H](CC(=O)O)n1ccnc1,·,·,·,-17,·
Cc1cccc(NC(=O)CSc2ccc(-c3ccc(Br)cc3)nn2)c1C,·,·,·,12,·
Cc1cc(NC(=O)COC(=O)c2cccc(OCc3ccccc3)c2)no1,20597*,0,-2,-15,-1
CCn1c(SCC(=O)Nc2nccs2)nnc1-c1ccc(S(=O)(=O)N2CCCCCC2)cc1,4140,-6,3,-7,0
O=C(CSc1ncn[nH]1)N1CCN(S(=O)(=O)c2ccc(Cl)cc2)CC1,21069*,-2,-3,-6,-3
O=C(CCCN1C(=O)c2ccccc2C1=O)N1CCC(c2ccccc2)C1 (stereo not drawn),20922*,2,-5,0,-4
NC(=S)NN=Cc1c(OCc2ccccc2Cl)ccc2ccccc12,·,·,·,-9,·
CCn1cc(C(=O)NCc2ccc3c(c2)OCO3)c(=O)c2cc(S(=O)(=O)N(C)C)ccc21,9237,-2,3,-1,1
SMILES,Autofluor counter,Anthrax LF prot,BoNT-F LC inh,PriA SSB inh,BoNT A protease
O=C(CN1CCCC1)N1c2ccccc2Sc2ccc(C(F)(F)F)cc21,2726,-1,-3,-3,0
CC1=C(C(=O)Nc2ccccc2)C(c2coc3ccccc3c2=O)C2=C(CCCC2=O)N1 (stereo not drawn),2070,1,22,0,3
CC(C)CS(=O)(=O)C1CCN(C(=O)CCc2c(F)cccc2Cl)CC1,·,·,·,-12,·
CC(C(=O)O)N1C(=O)/C(=C\c2ccc(-c3ccc(Cl)cc3Cl)o2)SC1=S (stereo not drawn),·,·,·,-10,·
CCCn1nc(-c2ccccc2)c2nc3ccccc3nc21,·,·,·,-35,·
O=C(c1ccccc1)N1CCN(c2ccc(NCc3ccc4c(c3)OCO4)cc2)CC1,6230,-15,-10,46*,-1
CCOC(=O)c1c(N)nn(C(C)=O)c1-c1ccccc1,2420,-2,1,-4,1
COc1ccc(C2=NOC(C(=O)NC(C)C)C2)cc1 (stereo not drawn),12116,2,-13,-14,-1
Cc1noc(C)c1S(=O)(=O)N1CCC(Cn2ccnc2C)CC1,·,·,·,-4,·
CCOC(=O)c1c(NC(=O)Nc2cccc(Cl)c2)sc(C)c1C,23460*,-5,-4,-8,-2
CCOc1c(C(=O)CC)cc2c(C)cc(=O)oc2c1C,16306*,-4,-1,-12,0
CCc1sc(C(=O)Nc2nc(-c3ccccn3)cs2)cc1C,2631,4,-29,13,3
COc1ccccc1CCNC(=O)C(=O)Nc1ccc2c(c1)OCO2,·,·,·,2,·
CCN1CCN(C(=O)Nc2cnc3ccnn3c2)C(=O)C1=O,·,·,·,-28,·
Cc1cccc(C(N)=NOC(=O)CCC2CCCCC2)c1,·,·,·,-63,·
CCc1ccccc1NC(=O)Nc1cnc(Oc2ccccc2)nc1,·,·,·,-4,·
CCCN1CCCc2cc(CCNS(=O)(=O)Cc3cccc(Cl)c3)ccc21,·,·,·,55*,·
COc1ccccc1OCCn1c([C@H]2CC(=O)N(c3cccc(SC)c3)C2)nc2ccccc21,·,·,·,-6,·
Cc1ccc(O)c(C2=NCCNC(C(F)(F)F)=C2)c1,21465*,-3,-7,-8,?
CCC(C(=O)Nc1ccccn1)c1ccccc1 (stereo not drawn),4719,0,-6,-9,0
Cn1nc(-c2ccccc2)c(CSc2ccccc2Cl)c1Cl,10460,-3,25,-49,-2
C=CCNC(=O)C(=O)Nc1cccc(F)c1,·,·,·,-28,·
O=C(O)Cn1nc2ccccc2n1,22940*,-4,-3,-2,?
CCn1ncc(C2=NOC(C(=O)Nc3cccnc3)C2)c1C (stereo not drawn),22133*,-8,4,-1,3
CC(CC(=O)Nc1nc(-c2ccccn2)cs1)NC(=O)c1ccccc1 (stereo not drawn),·,·,·,75*,·
SMILES,Autofluor counter,Anthrax LF prot,BoNT-F LC inh,PriA SSB inh,BoNT A protease
CN(CC(=O)NCc1ccco1)S(=O)(=O)c1ccc2c(c1)n(C)c(=O)c(=O)n2C,24204*,-2,-3,-11,-3
O=[N+]([O-])c1ccc(N2CCN(S(=O)(=O)c3ccc(Cl)cc3)CC2)cc1NCC1CCCO1 (stereo not drawn),16643*,-5,-5,-16,-2
COc1ccccc1-c1cc(C(=O)Nc2c(C)n(C)n(-c3ccccc3)c2=O)no1,16484*,-3,0,-22,?
Cc1ccc(S(=O)(=O)N=C(CSC(N)=O)Nc2ccccc2)cc1,·,·,·,-7,·
CSc1ccccc1C(=O)NC(C)Cc1cccs1 (stereo not drawn),·,·,·,-6,·
Cc1nn(C)cc1CN(C)C(=O)c1cc2nc(-c3ccco3)cc(C(F)(F)F)n2n1,2869,1,-8,-24,0
Cc1cccc2cc(CN(Cc3cccs3)Cc3nnnn3Cc3ccccc3)c(=O)[nH]c12,10131,-3,7,17,-1
O=C(OCCN1C(=O)c2cccc3c(N4CCOCC4)ccc(c23)C1=O)c1ccccc1Cl,3728,15,8,-38,37*
CC1(C)CC(=O)c2cnc(N3CCc4ccccc43)nc2C1,·,·,·,-49,·
